# TLR9-MyD88 inh = inhibitors of TLR9-MyD88 association in cells, primary screen, cell-based, CHO, BLA complementation, fluorescence. CCF4 FRET ratio. inhibition, % at 4.98 µM. 340,000 tested, 0.21% active. AID 504734, 2011;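 active = inhibition above the mean over all tested compounds plus 3 SD, cut at about 21% in these data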
# Myeloid diff MLP = induction of myeloid progenitor differentiation, primary screen, cell-based, flow cytometry, MLPCN library; ER-HoxA9 myeloid progenitors, lysozyme-GFP differentiation; calls only at 10 µM; 360,000 tested, 1% active;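 active = normalized GFP-positive differentiation at or above the plate's own cutoff, the solvent-only control mean plus 3 SD; inconclusive = no clear call, values can overlap the other calls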;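 note: cells exposed to compound for four days before flow analysis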
# NOD2-RIPK2 inh = NOD2-RIPK2 binding disruptors in cells, primary screen, fluorescence, CHO cells, BLA complementation | Receptor-interacting serine/threonine-protein kinase 2 (Homo sapiens), O43353 | inhibition, % at 4.98 µM | CCF4 ratio | 360,000 tested, 0.38% active; in the data active = inhibition above about 21%
# TLR4 MyD88 comp = inhibitors of TLR4-MyD88 association in cells, primary screen, cell-based, HeLa CL3-4, BLA complementation, FRET ratio; Toll-like receptor 4 (Homo sapiens) + Myeloid differentiation primary response protein …; HeLa CL3-4 TLR4/MyD88 BLA complementation; inhibition, % at 8.4 µM; 200,000 tested, 0.18% active; AID 861, 2007; in the data active = inhibition above about 25%
# Target sequence (O00206 whole entry, looked up): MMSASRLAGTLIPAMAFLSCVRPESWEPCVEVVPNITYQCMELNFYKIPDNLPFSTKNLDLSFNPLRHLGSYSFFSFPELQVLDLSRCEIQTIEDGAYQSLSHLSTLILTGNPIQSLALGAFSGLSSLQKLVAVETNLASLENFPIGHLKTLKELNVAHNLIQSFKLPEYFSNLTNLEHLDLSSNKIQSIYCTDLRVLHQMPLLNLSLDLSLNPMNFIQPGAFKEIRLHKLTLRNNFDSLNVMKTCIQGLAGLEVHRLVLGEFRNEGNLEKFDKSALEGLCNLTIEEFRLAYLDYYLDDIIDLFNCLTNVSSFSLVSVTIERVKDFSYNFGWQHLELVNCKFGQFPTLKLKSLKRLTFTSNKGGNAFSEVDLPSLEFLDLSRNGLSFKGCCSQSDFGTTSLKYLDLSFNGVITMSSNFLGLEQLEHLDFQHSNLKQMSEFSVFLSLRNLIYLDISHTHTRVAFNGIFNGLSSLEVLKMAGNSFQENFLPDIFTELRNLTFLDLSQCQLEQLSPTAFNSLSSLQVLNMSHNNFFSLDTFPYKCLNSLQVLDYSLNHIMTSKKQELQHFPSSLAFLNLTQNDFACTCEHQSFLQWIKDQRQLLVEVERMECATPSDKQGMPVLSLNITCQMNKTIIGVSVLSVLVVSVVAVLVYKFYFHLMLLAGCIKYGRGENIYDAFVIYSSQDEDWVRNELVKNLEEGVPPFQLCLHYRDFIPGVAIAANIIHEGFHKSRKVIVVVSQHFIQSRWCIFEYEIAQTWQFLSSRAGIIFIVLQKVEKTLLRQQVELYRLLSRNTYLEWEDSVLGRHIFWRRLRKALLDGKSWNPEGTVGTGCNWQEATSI
# Target sequence (Q99836 whole entry, looked up): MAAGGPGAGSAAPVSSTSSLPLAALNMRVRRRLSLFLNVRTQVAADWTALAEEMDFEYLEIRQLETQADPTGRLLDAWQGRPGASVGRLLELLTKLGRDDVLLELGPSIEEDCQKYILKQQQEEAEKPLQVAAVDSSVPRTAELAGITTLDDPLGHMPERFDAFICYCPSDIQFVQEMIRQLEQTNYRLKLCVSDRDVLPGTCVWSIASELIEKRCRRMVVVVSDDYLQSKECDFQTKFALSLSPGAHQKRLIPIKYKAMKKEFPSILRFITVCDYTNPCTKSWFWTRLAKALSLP
# Myeloid diff = inducers of myeloid progenitor differentiation, confirmation, cell-based, GFP/Mac1 flow cytometry, cherry pick 01 | shares compounds with Myeloid diff MLP | ER-HoxA9 myeloid progenitors, GFP/Mac1 double-positive flow | calls only | 2,300 tested, 2% active | AID 651706, 2012;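 active = share of green or green-and-red cells above 9 and 9% in run 1 or 4 and 3% in run 2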
# GFP autofluor = counter-screen for myeloid differentiation promoters: compound fluorescence; shares compounds with Myeloid diff MLP; ER-HoxA9 myeloid progenitors, no estrogen, GFP autofluorescence flow cytometry; vehicle wells 0%, positive control 100%; fluorescence response, % (concentration not given with the values); 2,300 tested, 7.4% active; AID 651707;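 active = over 5% cells positive for green fluorescent reporter, or over 2% positive for both it and APC stain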
# Numbers stand for hits; – = inactive; ? = inconclusive; · = not tested or not shown; + = active, no number. The list is not random: actives were taken first. Their share in the collection is about 1.5%.
SMILES,TLR9-MyD88 inh,Myeloid diff MLP,NOD2-RIPK2 inh,TLR4 MyD88 comp,Myeloid diff,GFP autofluor
NC(=O)NNC1=Nc2cccc3cccc1c23,–,–,–,–,–,–
CC(=O)c1c(C)n(CC(=O)NCc2ccc3c(c2)OCO3)c2ccccc12,–,+,–,–,–,98
O=C(OCC(=O)c1c[nH]c2ccccc12)c1cccc(S(=O)(=O)N2CCCCCC2)c1,–,–,–,–,–,–
CCCN1C(=O)/C(=C\C=C2/Sc3ccccc3N2CCO)SC1=S,–,+,–,–,–,6.5
CCC(C(=O)OCC(=O)N1C(C)CCCC1C)c1ccccc1 (stereo not given),–,–,–,·,–,–
CN(C)c1ccc(/C=N/N=C2/NC(=O)/C(=C/c3ccc([N+](=O)[O-])cc3)S2)cc1,–,+,–,–,–,95
CN(C)c1ccc(C=C2SC(=S)NC2=O)cc1,–,+,–,·,–,–
CCn1c(C)cc(/C=C2/SC(=S)NC2=O)c1C,–,–,–,–,·,·
CCOC(=O)C(=C1Nc2ccccc2N1)n1c(-c2cccnc2)nc2ccccc21,·,–,–,·,·,·
COc1ccc(CCN2C(=O)CS/C2=N\NC(=O)c2ccc(C(C)(C)C)cc2)cc1OC,–,–,–,–,–,–
N#Cc1c(N2CCN(C(=O)c3ccco3)CC2)nc(-c2ccccc2)c2c1CCCC2,–,–,–,–,–,–
COc1c(F)c(F)c(C(=O)Nc2ccc3oc(-c4ccncc4)nc3c2)c(F)c1F,–,–,–,–,·,·
O=C(O)c1ccc(CNC(=O)C2CCN(S(=O)(=O)c3cccs3)CC2)cc1,–,–,–,·,·,·
Cc1ccc(CC(CC(=O)O)C(=O)NCC23CC4CC(CC(C4)C2)C3)cc1 (stereo not given),–,–,–,–,·,·
Cc1ccc(C(=O)Nc2ccccc2C(=O)NCc2ccco2)cc1,–,–,–,·,·,·
O=C(COc1ccccc1)Nc1nc2cc3c(cc2s1)OCCO3,–,–,–,·,–,–
O=C(Nc1nccs1)c1cnc2sccn2c1=O,–,–,–,·,·,·
CN1C(=O)c2ccc(N3CCCC3)cc2C1=O,–,–,–,–,·,·
COC(=O)C[C@H]1C[C@H]2c3cc(NS(=O)(=O)c4cccc(OC)c4)ccc3O[C@H]2[C@@H](CO)O1,–,–,–,·,·,·
C#CC[N+]1(CC#Cc2ccccc2)CCCC1,–,+,–,–,–,–
C=C1C(=O)C2=CC1CCC(=O)C1(C)CCC(OC(C)=O)C(C)(C)C1CC2O (stereo not given),–,?,–,·,·,·
CCC(Oc1nc2ccccc2nc1-c1ccccc1NC(C)=O)C(=O)c1ccccc1 (stereo not given),–,+,–,–,–,–
CC(=O)Nc1ccccc1-c1nc2cc(C#N)c(C#N)cc2[nH]c1=O,–,–,–,·,·,·
CC[C@@]1(C(=O)OC)N[C@H](CN(C)C(=O)COC)[C@@H]2C(=O)N(Cc3ccccc3)C(=O)[C@@H]21,–,+,–,·,–,7.3
CCCOc1ccc(N2C(=O)CC(S/C(N)=N/N=C(\C)c3cccs3)C2=O)cc1 (stereo not given),–,–,–,–,–,–
Cc1ccc(O)c(NC(=O)CSc2ccc(Cl)cc2)c1,–,–,–,–,–,–
Cc1nc2nc(-c3ccco3)[nH]n2c(=O)c1C,–,–,–,–,–,–
O=C(Nc1nccs1)C1CCCN(S(=O)(=O)c2cccc3cccnc23)C1 (stereo not given),–,–,–,–,–,–
O=C(CN1C(=O)NC2(CCc3ccccc3C2)C1=O)NCc1ccco1 (stereo not given),–,–,–,–,–,–

# Screening results as filed in PubChem BioAssay.
